Compounds without any hit were thinned out: in the full panel of roughly 83,000, 20% have a hit.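 Assay: single dose, 48 h. Readout: percent growth (0 = no net growth; negative = cell death). Active: <10.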 A number with no mark means an inactive call.

The test has as its system M14 melanoma. Kind of test: NCI-60 one-dose screen, 48 h (100 = growth as untreated, 0 = no growth, -100 = all killed). The conditions noted are these: 10 µM unless noted.
As to `CC1=CCC(OC(=O)C(C)(O)CCC(O)(C(=O)OC2(C)C=CC(O)(C(C)C)CC2)C(C)C)(C(C)C)CC1` (centres undefined), the growth was 102%.
As for `CCCCCCNC(=O)Nc1ccc2cc3ccc(NC(=O)NCCCCCC)cc3nc2c1`, the figure is 28.5%.
For the molecule `C[C@H]1[C@H](C)CC[C@]2(C(=O)NCC#CCN3CCN(C)CC3)CC[C@]3(C)C(=CC[C@@H]4[C@@]5(C)Cc6c([nH]c7ccccc67)C(C)(C)[C@@H]5CC[C@]43C)[C@H]12`, the growth is 71.3%.
For the molecule `O=C(/C=C(/C=C/c1coc2ccccc12)OB(F)F)/C=C/c1coc2ccccc12`, the growth is 96%.
